# Results filed as inconclusive are left out. Active and inactive are the calls of the source. Unless noted, calls follow the shape of the dose curve; as a rule, active = well fitted curve in the direction sought with a large enough effect; inconclusive = small, poorly fitted or top-dose-only effect, or another doubt; inactive = no such curve, though single readings can be large; an effect the other way counts as inactive or inconclusive.
# How the values were obtained:
# [1] = qHTS to identify inhibitors of the type 1 interferon - major histocompatibility complex class I in skeletal muscle: primary screen against the NCATS LOPAC collection (AID 1347405); details: iHSKM muscle cells, IFN-b-induced MHC-I HiBiT luminescence, 24 h; series mostly up to 45.9 µM
# Summary of the method: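 CRISPR-engineered immortalized human myoblasts (C25cl48) with HiBiT fused to endogenous HLA-B*08:01, stimulated with 4 ng/ml IFN-beta. LOPAC compounds tested as a 7-point 1:4.3 titration (top 46 uM final), 24 h at 37 C; lytic HiBiT luminescence read.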
# [2] = qHTS for Hypoxia signaling pathway (HIF-1) agonists against the NCATS CANVASS Library (AID 1347375); details: HRE-bla ME-180 cells, HIF-1 beta-lactamase reporter, 17 h; series mostly up to 38.3 µM
# Summary of the method: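 HRE-bla ME-180 cells (0.5% dialyzed FBS) were pre-incubated 5 hrs at 37C, then exposed to compounds in an 11-point series for 17 hrs. Read-out was CCF4-AM beta-lactamase FRET (460/530 nm emissions), with CellTiter-Glo viability in the same wells.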
# [3] = 10-beta competent E. coli microbial cell viability qHTS against the NCATS CANVASS Library (AID 1347376); details: E. coli 10-beta viability, BacTiter-Glo ATP luminescence, overnight; series mostly up to 46.1 µM
# Summary of the method: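 10-beta competent E. coli (0.2 OD) were exposed overnight at 37C to compounds in an 11-point series. Viability was read as ATP-dependent BacTiter-Glo luminescence after 20 min at room temperature.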
# [4] = DH5-alpha competent E. coli microbial cell viability qHTS against the NCATS CANVASS Library (AID 1347377); details: BacTiter-Glo ATP luminescence, overnight; outcome: at 46.1 µM (top of the series); series mostly up to 46.1 µM
# Summary of the method: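 DH5-alpha E. coli suspension was exposed to an 11-point compound series overnight at 37 °C. Viable cells quantified by ATP luminescence (BacTiter-Glo) after 20 min at room temperature.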
# [5] = qHTS for H2AX Agonists against the NCATS CANVASS Library (AID 1347378); details: CHO-K1 H2AX phosphorylation, HTRF TR-FRET, 3 h; series mostly up to 76.9 µM
# Summary of the method: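 TR-FRET readout (ex 320 nm, em 665/620 nm ratio) of phospho-H2AX (S139) in CHO-K1 lysates. Cells treated 3 hr at 37C with compound titration, 0.76% DMSO; lysis 30 min, antibody detection 24 hr at RT.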
# [6] = qHTS for Inflammasome Signaling Inhibitors: IL-1-beta AlphaLISA screen against the NCATS CANVASS Library (AID 1347379); details: THP-1 LPS/ATP, IL-1B AlphaLISA secretion, 16 h; outcome: at 57.5 µM (top of the series); series mostly up to 57.5 µM
# Summary of the method: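 THP-1 cells pretreated 1 hr with compound (up to 57.5 uM final), then stimulated with LPS (250 ng/mL final) and ATP (1.25 mM final). Secreted IL-1B measured by AlphaLISA after 16 hr; glyburide as positive control.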
# [7] = qHTS for Antimalaria activity screened against the NCATS CANVASS Library (AID 1347380); details: P. falciparum Dd2 growth, SYBR Green fluorescence, 72 h; series mostly up to 28.7 µM
# Summary of the method: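 Red blood cells infected with P. falciparum Dd2 (2.5% hematocrit final, 0.3% parasitemia) were exposed to compounds in an 11-point qHTS series for 72 hr at 37C under 5% O2 and 5% CO2. Lysis buffer with SYBR Green was then added for 18 hr, and fluorescence was read at 485/535 nm.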
# [8] = Inflammasome Signaling qHTS Counterscreen: IL-1-beta AlphaLISA counterscreen against the NCATS CANVASS Library (AID 1347381); details: Purified IL-1beta AlphaLISA signal interference counterscreen; series mostly up to 57.5 µM
# Summary of the method: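 Cell-free interference check: compounds added to medium spiked with 4 pg purified IL-1β. Anti-IL-1β acceptor beads (6 ug/mL) with 0.6 nM biotinylated antibody added for 1 h at RT, then streptavidin donor beads (24 ug/mL) for 30 min in the dark. AlphaLISA read at 680/615 nm.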
# [9] = Cytotoxicity qHTS for assessment of Hepg2 cells membrane integrity screened against the NCATS CANVASS Library (AID 1347387); details: HepG2 LDH release (CytoTox-ONE) fluorescence, 5 h; series mostly up to 46.1 µM
# Summary of the method: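 HepG2 cells (2000/well) attached overnight, then exposed 5 hr at 37C to compounds in an 11-point series (0.59 nM - 46 uM final). LDH release from damaged membranes read fluorometrically (CytoTox-ONE; 560/590 nm) after 10 min at room temperature.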
# [10] = qHTS for Activators of p53 Stress Response Pathway screened against the NCATS CANVASS Library (AID 1347388); details: p53RE-bla HCT-116, beta-lactamase reporter, 16 h; series mostly up to 46.1 µM
# Summary of the method: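 Beta-lactamase reporter driven by p53 response elements in HCT-116 cells, read as the 460 nm/530 nm emission ratio after CCF4 loading, following 16 h of exposure to an 11-point series. Cell viability was measured in the same wells by CellTiter-Glo luminescence.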
# [11] = qHTS assay for small molecule disruptors of mitochondrial membrane potential screened against the NCATS CANVASS Library (AID 1347389); details: HepG2 mitochondrial membrane potential, m-MPI red/green ratio, 1.5 h; series mostly up to 46.1 µM
# Summary of the method: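 HepG2 cells (2,000/well) plated overnight, then exposed to compounds in 11-point qHTS series for 1 h at 37C before 30 min Mito-MPS dye; depolarization read as fall in red aggregate (590 nm) to green monomer (535 nm) fluorescence.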
# [12] = Secretion counterscreen for inhibitors of the SERCaMP assay screened against the NCATS CANVASS Library (AID 1347390); details: SH-SY5Y constitutive GLuc secretion, luminescence, 20 h; series mostly up to 76.6 µM
# Summary of the method: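 Luminescence from constitutively secreted GLuc in SH-SY5Y-GLuc STOP cells, read after coelenterazine addition, served as read-out. Compounds tested 0.001 - 77 uM for 20 h at 37C; Brefeldin A as positive control.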
# [13] = qHTS for activators of Nrf2/ARE signaling pathway screened against the NCATS CANVASS Library (AID 1347391); details: ARE-bla HepG2, beta-lactamase reporter, 16 h; series mostly up to 46.1 µM
# Summary of the method: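 ARE-bla HepG2 beta-lactamase reporter cells exposed to compounds for 16 h at 37C; CCF4 substrate 2 h, fluorescence at ex 405 nm, em 460/530 nm. Viability by CellTiter-Glo luminescence.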
# [14] = qHTS for activators of dead-cell proteases activity screened against the NCATS CANVASS Library (AID 1347392); details: HepG2 cytotoxicity, dead-cell protease luminescence, 5 h; series mostly up to 46.1 µM
# Summary of the method: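 Compounds are pin-transferred onto attached HepG2 cells, giving 11 final concentrations. After 5 h at 37C, AAF-aminoluciferin reagent is added and luminescence is recorded at room temperature.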
# [15] = qHTS for inhibitors of ER calcium dysfunction: SERCaMP assay screened against the NCATS CANVASS Library (AID 1347393); details: SH-SY5Y GLuc-SERCaMP (Gaussia luciferase released on ER calcium loss) secretion, thapsigargin, luminescence; series mostly up to 76.6 µM
# Summary of the method: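 Thapsigargin-induced ER calcium depletion drives GLuc-SERCaMP secretion from SH-SY5Y cells; compounds given 16 h beforehand were scored by lowered coelenterazine luminescence after 4 h challenge.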
# [16] = Vero-766 cells viability qHTS against the NCATS CANVASS Library: Counterscreen for Zika virus inhibition assay (AID 1347394); details: Vero 766 viability, CellTiter-Glo luminescence, 72 h; series mostly up to 46.1 µM
# Summary of the method: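 CellTiter-Glo luminescence, lower signal indicating cytotoxicity. Vero 766 cells without Zika virus, 1000 cells/well, plated overnight, then treated 72 h at 37C across an 11-point series.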
# [17] = qHTS for inhibitors of Wild type Zika virus screened against the NCATS CANVASS Library (AID 1347396); details: Vero cells, Zika virus CPE, CellTiter-Glo, 72 h; series mostly up to 45.9 µM
# Summary of the method: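 Using ATP-based luminescence (CellTiter Glo), this screen scores rescue of Vero 766 cells from wild-type Zika killing at 72 h post-infection. Compounds are tested in a concentration series.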
# [18] = Viability qHTS for inhibitors of the SERCaMP assay screened against the NCATS CANVASS Library (AID 1347400); details: SH-SY5Y SERCaMP cells viability, CellTiter-Glo, 48 h; series mostly up to 92.2 µM
# Summary of the method: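 SH-SY5Y-GLuc SERCaMP MJH297-derived cells, 1000/well, plated 4 h, then exposed to compounds in an 11-point qHTS series for 48 h at 37C. Viability read as CellTiter-Glo luminescence.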
# [19] = Redox Reaction Profiling qHTS: Assay Interference Panel against the NCATS CANVASS Library (AID 1347401); details: resazurin-DTT redox cycling, fluorescence, 15 min; series mostly up to 57.1 µM
# Summary of the method: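 Cell-free redox surrogate: 5 uM resazurin + 200 uM DTT, 50 mM HEPES pH 7.3/50 mM NaCl; cpds pinned, 11-pt qHTS; Ex525/Em598 read t0 and t=15 min, dark.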
# [20] = qHTS for inhibitors of Rabies Virus screened against the NCATS CANVASS Library (AID 1347402; calls by dose curve); details: Rabies virus infection cell assay; series mostly up to 45.9 µM
compound,measurement,setting,value
c1ccc2sc(C3(N4CCCCC4)CCCCC3)cc2c1,Potency,[1],inactive
NC(N)=NOCCC(N)C(=O)O (configuration not stated),Potency,[1],inactive
CC(Cc1ccc(O)cc1)NCC(O)c1cc(O)cc(O)c1 (configuration not stated),Potency,[1],inactive
CN1C2CCC1CC(OC(=O)c1cc(Cl)cc(Cl)c1)C2 (configuration not stated),Potency,[1],inactive
NC1CC1c1ccccc1 (configuration not stated),Potency,[1],inactive
CC(=O)NCCc1c[nH]c2ccccc12,Potency,[1],inactive
CNCCc1c[nH]c2ccc(O)cc12,Potency,[1],inactive
O=C(Cc1ccc(Cl)c(Cl)c1)N1CCCCC1CN1CCCC1 (configuration not stated),Potency,[1],inactive
CC(C)Oc1cccnc1N(C)C1CCN(Cc2ccccc2)CC1,Potency,[1],inactive
NC(CCP(=O)(O)O)C(=O)O (configuration not stated),Potency,[1],inactive
C[C@@H](N)Cc1cnc[nH]1,Potency,[1],inactive
C[N+](C)(C)CC(=O)O,Potency,[1],inactive
NCCc1c[nH]c2ccc(O)cc12,outcome,[2],inactive
same,outcome,[3],inactive
same,outcome,[4],inactive
same,outcome,[5],inactive
same,outcome,[6],inactive
same,outcome,[7],inactive
same,outcome,[8],inactive
same,outcome,[9],inactive
same,outcome,[10],inactive
same,outcome,[11],inactive
same,outcome,[12],inactive
same,outcome,[13],inactive
same,outcome,[14],inactive
same,outcome,[15],inactive
same,outcome,[16],inactive
same,outcome,[17],inactive
same,outcome,[18],inactive
same,outcome,[19],inactive
same,outcome,[20],inactive
same,Potency,[1],inactive
CC[C@@H](C(N)=O)N1CCCC1=O,Potency,[1],inactive
CCCN(CCC)[C@@H]1CCc2ccc(O)cc2C1,Potency,[1],inactive
O=C(O)Cc1cnc[nH]1,Potency,[1],inactive
COc1cc(C(O)CN)ccc1O (configuration not stated),Potency,[1],inactive
NC(CP(=O)(O)O)C(=O)O (configuration not stated),Potency,[1],inactive
C#CCOC(=O)C1=CCCN(C)C1,Potency,[1],inactive
CNCCc1ccc(O)c(O)c1,Potency,[1],inactive
NCCc1c[nH]c2ccccc12,outcome,[2],inactive
same,outcome,[3],inactive
same,outcome,[4],inactive
same,outcome,[5],inactive
same,outcome,[6],inactive
same,outcome,[7],inactive
same,outcome,[8],inactive
same,outcome,[9],inactive
same,outcome,[10],inactive
same,outcome,[11],inactive
same,outcome,[12],inactive
same,outcome,[13],inactive
same,outcome,[14],inactive
same,outcome,[15],inactive
same,outcome,[16],inactive
same,outcome,[17],inactive
same,outcome,[18],inactive
same,outcome,[19],inactive
same,outcome,[20],inactive
same,Potency,[1],inactive
Cn1cnc(CCN)c1,Potency,[1],inactive
O=C(O)[C@@H]1CCN1,Potency,[1],inactive
Clc1cnc(Oc2ccc(Oc3ncc(Cl)cc3Cl)cc2)c(Cl)c1,Potency,[1],inactive

# — PubChem BioAssay (NCATS)
